Assay outcomes as filed in PubChem BioAssay.
PLAP act = activates human placental alkaline phosphatase. P05187. purified PLAP enzyme, luminescent substrate read-out; stronger effect = higher value. activation fold at 20 µM. 96,000 tested, 1.2% active. AID 696; in the data active means activation fold above about 2
CYP2C9 activ = increases human cytochrome P450 2C9 activity. recombinant CYP2C9, luciferin-H conversion, luminescence; stronger effect = higher value; factor 1 = untreated enzyme, 0 = blocked. AID 1024. 96,000 tested, 1.4% active. P11712. activation factor at 5 µM;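 active means activation factor of 2 or more for CYP2C9 at a 5 µM dose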;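 further: 0 = sulfaphenazole-blocked wells and 1 = vehicle-only wells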
Target sequence (P11712 whole entry, looked up): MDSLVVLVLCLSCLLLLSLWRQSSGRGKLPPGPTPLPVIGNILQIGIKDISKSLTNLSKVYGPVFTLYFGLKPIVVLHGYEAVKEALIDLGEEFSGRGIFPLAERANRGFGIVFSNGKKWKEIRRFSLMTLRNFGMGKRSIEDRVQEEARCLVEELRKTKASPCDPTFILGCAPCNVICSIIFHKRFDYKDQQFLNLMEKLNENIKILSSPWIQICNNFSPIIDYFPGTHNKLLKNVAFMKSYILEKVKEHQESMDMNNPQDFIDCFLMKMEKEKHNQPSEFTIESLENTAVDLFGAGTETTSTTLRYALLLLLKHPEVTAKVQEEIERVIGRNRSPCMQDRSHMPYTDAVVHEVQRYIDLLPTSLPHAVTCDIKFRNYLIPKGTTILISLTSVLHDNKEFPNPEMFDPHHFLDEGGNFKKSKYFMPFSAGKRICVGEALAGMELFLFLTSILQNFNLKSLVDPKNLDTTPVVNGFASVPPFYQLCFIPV
CYP2C9 inh = inhibitors of human CYP2C9. P11712. CYP2C9 Supersomes, luciferin-H conversion, luminescence. inhibition, % at 5 µM. 96,000 tested, 20% active. AID 777;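 active means blocking of liver enzyme CYP2C9 beyond about 50% at 5 µM, limit read from the data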
CYP2C19 act = increases human CYP2C19 enzyme activity; recombinant CYP2C19, luciferin-H EGE luminescence; stronger effect = higher value; 0 = fully inhibited enzyme, 1 = untreated enzyme; 96,000 tested, under 10 active; activation factor at 5 µM;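 active means activation factor of at least 2 at 5 µM in the primary screen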;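 further: 0 = wells with 2.5 mM tranylcypromine and 1 = vehicle-only wells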
CYP2C19 inh = inhibitors of human CYP2C19; P33261; CYP2C19 Supersomes, luciferin-H EGE luminescence, 30 min; AID 778; inhibition, % at 5 µM; 96,000 tested, 21% active;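 active means CYP2C19 inhibition above a set limit at 5 µM in the primary screen, cut at about 50% in these data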;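 further: plate controls were negative control wells for no effect and 2.5 mM tranylcypromine positive control for full effect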
Numbers without * were called inactive; ! = a repeat was not active. Compounds with a hit are over-represented: about 31% of the library has one in this group of screens.

SMILES | PLAP act | CYP2C9 activ | CYP2C9 inh | CYP2C19 act | CYP2C19 inh
Cc1ccccc1NC(=O)Cn1c(C)nc2ccc(NC(=O)C3CC3)cc2c1=O | 1 | 0.6 | 36 | 0.9 | 5
CC(NS(=O)(=O)c1ccccc1)C(c1cccs1)N1CCN(C)CC1 (stereo not given) | 0.9 | 1 | 3 | 0.4 | 63*
Cc1cc(C)nc(N/N=C/C(Cl)=C/c2ccccc2)n1 | 0.7 | 1.1 | -6 | 1 | 2
Cn1c(Cc2cccs2)nnc1SCC(=O)N1CCCc2ccccc21 | 0.9 | 1 | -2 | 0.7 | 34
C/C(CC(=O)Nc1cc(C)ccn1)=N\NC(=O)COc1cccc(C)c1 | 1.1 | 0.9 | 14 | 0.9 | 6
CC1=C(C(=O)OCC2CCCO2)C(c2cccc(C(F)(F)F)c2)C2=C(CC(c3ccco3)CC2=O)N1 (stereo not given) | 1.8 | 0.1 | 88* | 0.1 | 94*
CC1=NOC(=O)/C1=C\c1ccc(-c2ccc(Cl)cc2Cl)o1 | 0.9 | 0.5 | 49 | 0.5 | 48
O=C(COC(=O)[C@@H]1CCCN1C(=O)c1cccs1)NCCc1ccccc1 | 0.8 | 0.8 | 19 | 0.4 | 60*
O=S(=O)(c1ccccc1)N(Cc1ccccc1)c1ccccn1 | 0.8 | 0.4 | 57* | 0.3 | 67*
COC(=O)c1ccc(COc2ccc3c(C)c(C)c(=O)oc3c2)o1 | 1 | 0.8 | 20 | 0.8 | 16
Cc1ccc(S(=O)(=O)Nc2ccc(-c3nc4cc(NS(=O)(=O)c5ccc(C)cc5)ccc4o3)cc2)cc1 | 1.9 | 0 | 97* | 0.2 | 81*
COC(=O)C1=C(C)N(c2cccc(C(C)=O)c2)C(=O)C1 | 1 | 1.1 | -13 | 0.9 | 9
c1ccc(CSCc2cn3ccsc3n2)cc1 | 0.8 | 1 | 4 | 0.9 | 7
CCOC(=O)C(C)c1n[nH]c(=O)c2ccccc12 (stereo not given) | 0.8 | 1 | 3 | 1 | 4
O=C(NC1CCCC1)C(c1cccnc1)N(C(=O)c1csnn1)C1CC1 (stereo not given) | 1.1 | 0.9 | 6 | 0.7 | 32
Cc1[nH]n(-c2ccccc2)c(=O)c1-c1ccc(Cl)cc1 | 0.9 | 0.5 | 45 | 1 | 3
CC(=O)N1c2ccc(S(=O)(=O)CCC(=O)O)cc2CC1C (stereo not given) | 0.9 | 1.1 | -12 | 1.1 | -14
Cc1cc(C(=O)OCC(=O)NC(C)C)c(C)o1 | 0.9 | 1.1 | -7 | 0.7 | 30
CCc1cc2c(=O)n(Cc3ccco3)c(SCc3c(C)noc3C)nc2s1 | 1.2 | 0.1 | 90* | 0.5 | 51*
CCCc1cc(-c2n[nH]c(C(=O)OCC)c2-c2cscn2)c(O)cc1O | 2.1* | 0.3 | 67* | 0.4 | 56*
C=C(C)CSc1nncn1/N=C/c1ccc(OC)cc1 | 1.5 | 0.4 | 55* | 0.4 | 63*
CCN(CC)c1nc(N)c2c(N)nc3c(c2c1C#N)CC(c1ccccc1)O3 (stereo not given) | 1.1 | 0.2 | 82* | 0.4 | 56*
CCOc1ccc(OCc2ccc(C(=O)N3CCCC3)o2)cc1 | 1.5 | 0.4 | 57* | 0.6 | 39
Cc1cc(NC(=O)C2C3C(=O)N(Cc4ccc(Cl)cc4)C(C(=O)NCc4ccccc4)C34C=CC2(C)O4)no1 (stereo not given) | 1.8 | 0.2 | 83* | 0.6 | 40
O=C(NCc1cccnc1)C1CCCN(S(=O)(=O)c2ccc(Cl)cc2)C1 (stereo not given) | 1.4 | 0.2 | 77* | 0.1 | 85*
SMILES | PLAP act | CYP2C9 activ | CYP2C9 inh | CYP2C19 act | CYP2C19 inh
CCn1c(-c2ccc(-c3ccccc3)cc2)c[nH]c1=S | 0.9 | 0.8 | 19 | 0.2 | 81*
CCOC(=O)CC(Nc1nc(N2CCOCC2)nc(N2CCOCC2)n1)c1ccccc1Cl (stereo not given) | 1.4 | 0.5 | 53* | 0.3 | 68*
COc1ccc(CNC(=O)Nc2cccc(C)c2)cc1 | 0.8 | 1 | 4 | 0.7 | 35
O=C(c1ccccc1)N1CC(COc2ccccc2)OC(c2ccco2)O1 (stereo not given) | 1.2 | 0.6 | 40 | 0.1 | 88*
COc1ccc(-c2cn3c(C)c(C(=O)N4CCN(c5ccc(F)cc5)CC4)sc3n2)cc1 | 0.9 | 1 | -4 | 1 | -2
Cc1ccc(SC(C)C(=O)Nc2ccccc2C(=O)N2CCOCC2)cc1 (stereo not given) | 1.3 | 0.9 | 14 | 0.7 | 29
Cc1ccc(CNS(=O)(=O)NCc2ccccc2)cc1 | 0.9 | 1.1 | -8 | 0.2 | 77*
O=C(NCCn1ccc2ccccc21)c1ccc2c(c1)OCO2 | 1 | 0.9 | 13 | 0.3 | 65*
CCOC(=O)c1sc2ncn(/N=C/c3cccnc3)c(=O)c2c1C | 2.1* | 0.8 | 24 | 0.8 | 21
COc1ccc(CCNc2nnc(Sc3nnnn3-c3ccccc3)s2)cc1OC | 1.4 | 0.9 | 8 | 0.3 | 73*
CC(C)C(NS(=O)(=O)c1ccc2c(c1)oc(=O)n2C)C(=O)N1CCN(Cc2ccccc2)CC1 (stereo not given) | 1.6 | 0.9 | 13 | 0.8 | 20
O=C(CN(C1CC1)S(=O)(=O)c1ccc(S(=O)(=O)N2CCCCCC2)cc1)Nc1ccccc1 | 0.7 | 0.6 | 40 | 0.5 | 46
O=C(Nc1ccc2c(c1)OCO2)c1cccs1 | 0.9 | 0.7 | 26 | 0.6 | 43
CCCn1c(-c2ccccc2)nc2c(=O)n(C)c(=O)[nH]c21 | 1 | 1 | -4 | 1 | 4
Brc1ccc2ncnc(Nc3ccc(N4CCOCC4)cc3)c2c1 | 0.9 | 1.1 | -8 | 0.9 | 10
Cc1ccc(NC(=O)CS(=O)CC(=O)N(CC(=O)NC2CCCC2)c2cc(C)ccc2C)cc1 (stereo not given) | 1.6 | 0.3 | 71* | 0.7 | 35
CCS(=O)(=O)CCSc1nc2c(cc1C#N)CCCC2 | 0.8 | 0.9 | 10 | 0.8 | 23
Cc1[nH]nc2c1C(CCc1ccccc1)C(C#N)=C(N)O2 (stereo not given) | 1.1 | 0.7 | 32 | 0.3 | 74*
COC(=O)C1CC(O)CN1C(=O)c1ccco1 (stereo not given) | 1.1 | 1.2 | -22 | 1.2 | -23
O=C(CSc1nc(C2CCCCC2)n(-c2ccccc2)n1)NCCN1C(=O)CSC1=O | 2* | 0 | 98* | 0 | 95*
CC(C)CNC(=O)C1C2C=CC(C2)C1C(=O)O (stereo not given) | 0.8 | 1.1 | -9 | 1 | -4
CCCCNC(=O)c1c(O)c2cccc3c2n(c1=O)CCC3 | 0.8 | 1.1 | -15 | 1.1 | -5
O=C(O)c1cc([N+](=O)[O-])ccc1C(=O)Nc1ccccc1 | 0.9 | 1.1 | -10 | 1 | 4
Nc1nc(SCc2ccc(Cl)cc2Cl)n[nH]1 | 1.4 | 0.8 | 20 | 0.3 | 73*
O=S(=O)(NC1=NCCCCC1)c1cccs1 | 1.2 | 1.1 | -14 | 1 | 2
Cc1ccnc(NS(=O)(=O)c2ccccc2)n1 | 0.9 | 1 | 3 | 1 | 2
COc1ccc(OC)c(NC(=O)C2CC(=O)n3ncnc3N2)c1 (stereo not given) | 0.8 | 1 | 2 | 0.8 | 19
CN(C)c1ccc(/C=N/Nc2ccc(-n3ccnc3)nn2)cc1 | 1.1 | 0.3 | 70* | 0.4 | 62*
COc1ccc(NC(=O)CSC2=C(C#N)C(c3ccco3)C3=C(CCCC3=O)N2)c(OC)c1 (stereo not given) | 1.8 | 0.1 | 85* | 0.1 | 93*
O=C(/C=C/c1cccc(C(F)(F)F)c1)Nc1cccc(C(F)(F)F)c1 | 0.8 | 2.9* | -187 | 0.9 | 10
